# Measured values: the supplement of paper PMC8728848
# This excerpt belongs to a sample that is enriched for the strongest signals.
# Tests used:
# Test in all cases: glycan array binding signal (z-score within array); higher = stronger binding
# Settings in all cases: glycan notation: IUPAC condensed, linker removed
# [1] = molecular target: Fuc(a1-2)Gal(b1-3)GlcNAc(b1-2)Man(a1-3)[Fuc(a1-2)Gal(b1-3)GlcNAc(b1-2)Man(a1-6)]Man(b1-4)GlcNAc(b1-4)GlcNAc
# Procedure, shortened: (§1)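 Negative Z-scores can be read as non-binding. The Z-score is calculated within each array and then averaged across arrays of one protein sequence at different concentrations or buffers and across linkers. Arrays, 3228 in all, were curated from the Consortium for Functional Glycomics database and kept only where the protein sequence was available.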
# [2] = molecular target: Fuc(a1-2)Gal(b1-4)[Fuc(a1-3)]GlcNAc
# Procedure, shortened: as §1
# [3] = molecular target: Fuc(a1-2)[Gal(a1-3)]Gal(b1-3)GalNAc
# Procedure, shortened: as §1
# [4] = molecular target: Fuc(a1-2)[Gal(a1-3)]Gal(b1-3)GlcNAc(b1-2)Man(a1-3)[Fuc(a1-2)[Gal(a1-3)]Gal(b1-3)GlcNAc(b1-2)Man(a1-6)]Man(b1-4)GlcNAc(b1-4)GlcNAc
# Procedure, shortened: as §1
# [5] = molecular target: Fuc(a1-2)[Gal(a1-3)]Gal(b1-4)GlcNAc(b1-3)GalNAc
# Procedure, shortened: as §1
# [6] = molecular target: Fuc(a1-2)[GalNAc(a1-3)]Gal(b1-3)GlcNAc(b1-2)Man(a1-3)[Fuc(a1-2)[GalNAc(a1-3)]Gal(b1-3)GlcNAc(b1-2)Man(a1-6)]Man(b1-4)GlcNAc(b1-4)GlcNAc
# Procedure, shortened: as §1
# [7] = molecular target: Fuc(a1-2)[GalNAc(a1-3)]Gal(b1-4)GlcNAc(b1-3)GalNAc
# Procedure, shortened: as §1
# [8] = molecular target: Fuc(a1-3)[Gal(b1-4)]GlcNAc6S
# Procedure, shortened: as §1
# [9] = molecular target: Fuc(b1-3)GlcNAc
# Procedure, shortened: as §1
# [10] = molecular target: Gal(a1-3)Gal
# Procedure, shortened: as §1
# [11] = molecular target: Gal(a1-3)Gal(b1-4)[Fuc(a1-3)]GlcNAc(b1-2)Man(a1-3)[Gal(a1-3)Gal(b1-4)[Fuc(a1-3)]GlcNAc(b1-2)Man(a1-6)]Man(b1-4)GlcNAc(b1-4)GlcNAc
# Procedure, shortened: as §1
# [12] = molecular target: Gal(a1-3)GalNAc
# Procedure, shortened: as §1
# [13] = molecular target: Gal(b1-3)Gal(b1-4)GlcNAc(b1-2)Man(a1-3)[Gal(b1-3)Gal(b1-4)GlcNAc(b1-2)Man(a1-6)]Man(b1-4)GlcNAc(b1-4)GlcNAc
# Procedure, shortened: as §1
# [14] = molecular target: Gal(b1-3)GalNAc(a1-3)[Fuc(a1-2)]Gal(b1-4)GlcNAc
# Procedure, shortened: as §1
# [15] = molecular target: Gal(b1-3)GlcNAc
# Procedure, shortened: as §1
# [16] = molecular target: Gal(b1-3)GlcNAc(b1-2)Man(a1-3)[Gal(b1-3)GlcNAc(b1-2)Man(a1-6)]Man(b1-4)GlcNAc(b1-4)GlcNAc
# Procedure, shortened: as §1
# [17] = molecular target: Gal(b1-3)GlcNAc(b1-3)Gal(b1-4)GlcNAc
# Procedure, shortened: as §1
# [18] = molecular target: Gal(b1-4)GlcNAc(b1-2)Man(a1-3)[Gal(b1-4)GlcNAc(b1-2)Man(a1-6)]Man(b1-4)GlcNAc(b1-4)[Fuc(a1-6)]GlcNAc
# Procedure, shortened: as §1
# [19] = molecular target: Gal(b1-4)GlcNAc(b1-2)[Gal(b1-4)GlcNAc(b1-4)]Man(a1-3)[Gal(b1-4)GlcNAc(b1-2)Man(a1-6)]Man(b1-4)GlcNAc(b1-4)GlcNAc
# Procedure, shortened: as §1
# [20] = molecular target: Gal(b1-4)GlcNAc(b1-3)Gal(b1-3)GlcNAc
# Procedure, shortened: as §1
# [21] = molecular target: Gal(b1-4)GlcNAc(b1-3)Gal(b1-4)[Fuc(a1-3)GlcNAc(b1-6)]Gal(b1-4)Glc
# Procedure, shortened: as §1
# [22] = molecular target: Gal(b1-4)GlcNAc(b1-3)[Gal(b1-4)GlcNAc(b1-6)]Gal(b1-4)GlcNAc
# Procedure, shortened: as §1
# [23] = molecular target: Gal(b1-4)GlcNAc(b1-3)[GlcNAc(b1-6)]Gal(b1-4)GlcNAc
# Procedure, shortened: as §1
# [24] = molecular target: Gal3S(b1-3)[Fuc(a1-4)]GlcNAc
# Procedure, shortened: as §1
# [25] = molecular target: Gal3S(b1-4)Glc
# Procedure, shortened: as §1
# [26] = molecular target: Gal3S(b1-4)GlcNAc6S
# Procedure, shortened: as §1
# [27] = molecular target: Gal6S(b1-4)GlcNAc6S
# Procedure, shortened: as §1
# [28] = molecular target: GalNAc(b1-4)Gal(b1-4)Glc
# Procedure, shortened: as §1
# [29] = molecular target: Glc(a1-4)Glc
# Procedure, shortened: as §1
# [30] = molecular target: Glc(a1-6)Glc(a1-6)Glc
# Procedure, shortened: as §1
# [31] = molecular target: GlcNAc(a1-4)Gal(b1-4)GlcNAc(b1-3)Gal(b1-4)GlcNAc
# Procedure, shortened: as §1
# [32] = molecular target: GlcNAc(a1-4)Gal(b1-4)GlcNAc(b1-3)Gal(b1-4)[Fuc(a1-3)]GlcNAc(b1-3)Gal(b1-4)[Fuc(a1-3)]GlcNAc
# Procedure, shortened: as §1
# [33] = molecular target: GlcNAc(b1-2)[GlcNAc(b1-6)]Man(a1-6)[GlcNAc(b1-2)Man(a1-3)]Man(b1-4)GlcNAc(b1-4)GlcNAc
# Procedure, shortened: as §1
# [34] = molecular target: GlcNAc(b1-2)[GlcNAc(b1-6)]Man(a1-6)[GlcNAc(b1-2)Man(a1-3)][GlcNAc(b1-4)]Man(b1-4)GlcNAc(b1-4)GlcNAc
# Procedure, shortened: as §1
# [35] = molecular target: GlcNAc(b1-3)[GlcNAc(b1-4)][GlcNAc(b1-6)]GlcNAc
# Procedure, shortened: as §1
# [36] = molecular target: GlcNAc(b1-4)GlcNAc
# Procedure, shortened: as §1
# [37] = molecular target: Man(a1-3)[Man(a1-6)]Man(b1-4)GlcNAc(b1-4)GlcNAc
# Procedure, shortened: as §1
# [38] = molecular target: Neu5Ac(a2-3)Gal(b1-3)GlcNAc
# Procedure, shortened: as §1
# [39] = molecular target: Neu5Ac(a2-3)Gal(b1-3)[Neu5Ac(a2-6)]GalNAc
# Procedure, shortened: as §1
# [40] = molecular target: Neu5Ac(a2-3)Gal(b1-4)GlcNAc(b1-6)[Gal(b1-3)]GalNAc
# Procedure, shortened: as §1
# [41] = molecular target: Neu5Ac(a2-3)Gal(b1-4)[Fuc(a1-3)]GlcNAc(b1-3)GalNAc
# Procedure, shortened: as §1
# [42] = molecular target: Neu5Ac(a2-3)GalNAc
# Procedure, shortened: as §1
# [43] = molecular target: Neu5Ac(a2-6)Gal(b1-4)GlcNAc(b1-2)Man(a1-3)[Gal(b1-4)GlcNAc(b1-2)Man(a1-6)]Man(b1-4)GlcNAc(b1-4)GlcNAc
# Procedure, shortened: as §1
# [44] = molecular target: Neu5Ac(a2-6)Gal(b1-4)GlcNAc(b1-2)Man(a1-6)Man(b1-4)GlcNAc(b1-4)GlcNAc
# Procedure, shortened: as §1
# [45] = molecular target: Neu5Ac(a2-8)Neu5Ac(a2-3)[GalNAc(b1-4)]Gal(b1-4)Glc
# Procedure, shortened: as §1
# [46] = molecular target: Neu5Ac(a2-8)Neu5Ac(a2-8)Neu5Ac(a2-3)[GalNAc(b1-4)]Gal(b1-4)Glc
# Procedure, shortened: as §1
# [47] = molecular target: Neu5Ac(b2-6)Gal(b1-4)GlcNAc
# Procedure, shortened: as §1
# [48] = molecular target: Neu5Ac9Ac(a2-3)Gal(b1-3)GlcNAc
# Procedure, shortened: as §1
# [49] = molecular target: Neu5Gc(b2-6)Gal(b1-4)GlcNAc
# Procedure, shortened: as §1
binder,measurement,setting,value
"Eosinophil-derived neurotoxin (EDN) (Homo sapiens), P10153 (protein) MVPKLFTSQICLLLLLGLLAVEGSLHVKPPQFTWAQWFETQHINMTSQQCTNAMQVINNYQRRCKNQNTFLLTTFANVVNVCGNPNMTCPSNKTRKNCHHSGSQVPLIHCNLTTPSPQNISNCRYAQTPANMFYIVACDNRDQRRDPPQYPVVPVHLDRII",glycan array binding signal (z-score),[1],0.954
same,glycan array binding signal (z-score),[2],-0.438
same,glycan array binding signal (z-score),[3],-0.092
same,glycan array binding signal (z-score),[4],0.666
same,glycan array binding signal (z-score),[5],-0.523
same,glycan array binding signal (z-score),[6],0.308
same,glycan array binding signal (z-score),[7],0.483
same,glycan array binding signal (z-score),[8],0.272
same,glycan array binding signal (z-score),[9],-0.332
same,glycan array binding signal (z-score),[10],-0.363
same,glycan array binding signal (z-score),[11],0.387
same,glycan array binding signal (z-score),[12],-0.593
same,glycan array binding signal (z-score),[13],0.187
same,glycan array binding signal (z-score),[14],0.269
same,glycan array binding signal (z-score),[15],-0.339
same,glycan array binding signal (z-score),[16],-0.33
same,glycan array binding signal (z-score),[17],0.648
same,glycan array binding signal (z-score),[18],1.36
same,glycan array binding signal (z-score),[19],-0.461
same,glycan array binding signal (z-score),[20],-0.443
same,glycan array binding signal (z-score),[21],0.142
same,glycan array binding signal (z-score),[22],1.13
same,glycan array binding signal (z-score),[23],1.36
same,glycan array binding signal (z-score),[24],0.104
same,glycan array binding signal (z-score),[25],-0.269
same,glycan array binding signal (z-score),[26],-0.506
same,glycan array binding signal (z-score),[27],-0.122
same,glycan array binding signal (z-score),[28],-0.211
same,glycan array binding signal (z-score),[29],-0.482
same,glycan array binding signal (z-score),[30],0.261
same,glycan array binding signal (z-score),[31],12.5
same,glycan array binding signal (z-score),[32],1.45
same,glycan array binding signal (z-score),[33],-0.199
same,glycan array binding signal (z-score),[34],0.017
same,glycan array binding signal (z-score),[35],0.413
same,glycan array binding signal (z-score),[36],-0.215
same,glycan array binding signal (z-score),[37],-0.552
same,glycan array binding signal (z-score),[38],-0.205
same,glycan array binding signal (z-score),[39],0.143
same,glycan array binding signal (z-score),[40],1.16
same,glycan array binding signal (z-score),[41],0.955
same,glycan array binding signal (z-score),[42],0.007
same,glycan array binding signal (z-score),[43],1.86
same,glycan array binding signal (z-score),[44],0.578
same,glycan array binding signal (z-score),[45],1.66
same,glycan array binding signal (z-score),[46],-0.121
same,glycan array binding signal (z-score),[47],0.387
same,glycan array binding signal (z-score),[48],-0.207
same,glycan array binding signal (z-score),[49],0.153
